# Experimental data taken from PubChem BioAssay (NCI).
# About 83,000 compounds went through this panel and 20% of them were active in at least one assay; those are over-represented in the sample as a whole.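 Plates (96-well) were seeded with cells, treated with compound at one concentration, and incubated for 48 hours before percent growth was determined.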 Unmarked numbers belong to inactive results. Calls of active or inactive are those of the source. Rule for the calls: active = growth percent below 10; inactive = the rest.
# Columns and labels:
# Assay in all cases: NCI-60 one-dose screen, 48 h (100 = growth as untreated, 0 = no growth, -100 = all killed)
# SR leukemia = conditions: 10 µM unless noted
# RPMI-8226 leukemia = conditions: 10 µM unless noted
# OVCAR-8 ovarian = conditions: 10 µM unless noted
# OVCAR-5 ovarian = conditions: 10 µM unless noted
# OVCAR-4 ovarian = conditions: 10 µM unless noted
# SK-OV-3 ovarian = conditions: 10 µM unless noted
# IGROV1 ovarian = conditions: 10 µM unless noted
# OVCAR-3 ovarian = conditions: 10 µM unless noted
# HS 578T breast = conditions: 10 µM
# NCI/ADR-RES ovarian = conditions: 10 µM unless noted
# T-47D breast = conditions: 10 µM unless noted
# BT-549 breast = conditions: 10 µM unless noted
# MDA-MB-435 melanoma = conditions: 10 µM unless noted
# SW-620 colon = conditions: 10 µM unless noted
# MCF7 breast = conditions: 10 µM unless noted
# HCT-116 colon = conditions: 10 µM unless noted
# HCC-2998 colon = conditions: 10 µM
# KM12 colon = conditions: 10 µM unless noted
SMILES,growth (SR leukemia),growth (RPMI-8226 leukemia),growth (OVCAR-8 ovarian),growth (OVCAR-5 ovarian),growth (OVCAR-4 ovarian),growth (SK-OV-3 ovarian),growth (IGROV1 ovarian),growth (OVCAR-3 ovarian),growth (HS 578T breast),growth (NCI/ADR-RES ovarian),growth (T-47D breast),growth (BT-549 breast),growth (MDA-MB-435 melanoma),growth (SW-620 colon),growth (MCF7 breast),growth (HCT-116 colon),growth (HCC-2998 colon),growth (KM12 colon)
CCOc1cccc(/C=N/NC(=O)c2ccccc2Nc2ccnc(C(F)(F)F)c2)c1O,-20.1% (active),-19.7% (active),20.7%,13%,25%,8.43% (active),-13.8% (active),31.5%,39.2%,-0.31% (active),16.5%,26.4%,29.8%,32.3%,2.99% (active),14.7%,48.6%,33.2%
COc1cc2cc(NCc3ccc(F)cc3)nc(C)c2cc1OC,22.2%,14.2%,51%,53.4%,96.7%,75.3%,59.1%,68.2%,75.8%,44.4%,53.2%,29%,24.6%,21.8%,68.6%,9.34% (active),42.3%,42.3%
COc1cnc2c(c1)C(=O)c1c-2n(CCCNC2=NCCS2)c(=O)c2cc(Cl)ccc12,2.52% (active),-31.2% (active),-25.1% (active),4.29% (active),49.5%,20.9%,-57% (active),-67.9% (active),85.8%,-14.5% (active),32.9%,41.6%,7.73% (active),-79.3% (active),-74.9% (active),-87.8% (active),-35.6% (active),-63.2% (active)
O=C1CC(c2ccc3c(c2)OCO3)c2ncn(-c3ccc(Cl)cc3)c2N1 (stereo unspecified),24.4%,38.7%,29.7%,71.2%,59.3%,37.4%,60.5%,7.91% (active),47.5%,14%,41.3%,57.5%,-42.8% (active),24.3%,45.5%,11.4%,68.1%,32.7%
COC(=O)[C@]12CC[C@@H](C)[C@H](C)[C@@H]1C1=CC[C@@H]3[C@@]4(C)C[C@@H](OC(=O)/C=C/c5ccccc5)[C@H](O)[C@@](C)(CO)[C@@H]4[C@H](O)C[C@@]3(C)[C@]1(C)CC2,-18.4% (active),9.79% (active),14.6%,-27.6% (active),23.3%,41.9%,31.2%,-37.1% (active),-0.549% (active),7.34% (active),13.2%,34.4%,11.5%,-58.6% (active),14.3%,-56.4% (active),-41.8% (active),-2.35% (active)
COC(=O)[C@H](Cc1ccccc1)NC(=O)[C@@H](OC)[C@@H]1Cc2cc3cc(OC4CC(OC5CC(O)C(O)C(C)O5)C(O)C(C)O4)c(C)c(O)c3c(O)c2C(=O)[C@H]1OC1CC(OC2CC(OC3CC(C)(O)C(O)C(C)O3)C(O)C(C)O2)C(O)C(C)O1 (stereo partly specified),7.89% (active),-16.5% (active),7.42% (active),8.6% (active),1.44% (active),17%,25.5%,5.7% (active),-16.7% (active),51.6%,2.51% (active),-62.4% (active),-69.4% (active),6.79% (active),3.21% (active),1.85% (active),-45.2% (active),-5.45% (active)
COc1ccc(C2CC(=O)c3c(O)c(OC)c(OC)c(OC)c3O2)c(O)c1 (stereo unspecified),23%,32.7%,36.5%,54.2%,48.9%,42.9%,46.3%,0.132% (active),36.5%,4.44% (active),57.8%,60.6%,-33.7% (active),26.2%,32.5%,10.2%,15.9%,19.9%
Cc1cc(N2CCCC2)nc(N(CCCNc2ccnc3cc(Cl)ccc23)Cc2ccc3c(c2)OCO3)n1,-36% (active),-31.2% (active),-2.12% (active),-3.2% (active),13.5%,53.5%,-7.14% (active),-32.8% (active),-32.2% (active),1.74% (active),-18.4% (active),-14.1% (active),-71.9% (active),-27% (active),-12.8% (active),-22.9% (active),-52.4% (active),19.1%
O=C(c1ccccc1)C(c1ccccc1)N1CCOCC1 (stereo unspecified),95.6%,101%,105%,105%,108%,105%,104%,101%,97%,98.6%,98.8%,110%,109%,103%,98.3%,102%,102%,99.1%
O=C(Cn1ccnc1)Nc1ccc(-c2nc3ccccc3s2)cc1,36.5%,52%,80.3%,104%,34.8%,87.8%,68.9%,62.2%,86.9%,88.2%,51.4%,65.1%,81.6%,99.8%,61.3%,68.2%,94.9%,84.4%
Nc1c2c(c(O)c3c1=C(CO)C=N3)=NCCS2,3% (active),-30.8% (active),-46.4% (active),-70.5% (active),-95.3% (active),-90.9% (active),-64.3% (active),-62.3% (active),5.57% (active),-24.8% (active),-42.5% (active),-95.9% (active),-82% (active),-76% (active),-50.8% (active),-90.7% (active),-94.2% (active),-70.4% (active)
Cc1cccc(NC(=O)[C@@H]2c3ccccc3C(=O)N(c3ccc(Cl)cc3)[C@H]2c2ccc(Cl)cc2)n1,34.5%,24.5%,51.2%,78.7%,45.1%,55.1%,73.5%,61.8%,72.4%,47.8%,41.6%,63.3%,46.6%,40.6%,40.9%,26.2%,50.6%,34.5%
COC(=O)[C@@H](OC)[C@@H]1Cc2cc3cc(OC4CC(OC5CC(O)C(O)C(C)O5)C(O)C(C)O4)c(C)c(O)c3c(O)c2C(=O)[C@H]1OC1CC(OC2CC(OC3CC(C)(O)C(O)C(C)O3)C(O)C(C)O2)C(O)C(C)O1 (stereo partly specified),4.74% (active),-17.5% (active),10.2%,18.8%,3.96% (active),21%,28%,6.49% (active),-10.5% (active),42.7%,4% (active),-32.9% (active),-62.4% (active),8.04% (active),8.9% (active),3.51% (active),-32.9% (active),1.5% (active)
O=C(Cn1ccc2ccccc21)Nc1ccc(-c2nc3ccccc3s2)cc1,95.5%,100%,105%,104%,103%,102%,73.8%,102%,97.7%,100%,90.6%,105%,104%,106%,38.2%,102%,103%,106%
CC1(/C=N/NC(N)=S)NC(=O)NC1=O (stereo unspecified),94.8%,104%,97.7%,102%,109%,86.9%,111%,109%,97%,111%,79.5%,105%,107%,106%,94.8%,98.4%,118%,104%
CCN1CCN(c2nc(C)cc(N(CCNc3ccnc4cc(Cl)ccc34)Cc3ccc4c(c3)OCO4)n2)CC1,-35.2% (active),-30.4% (active),16.1%,78.2%,34.1%,74.8%,42.7%,20.9%,22.1%,36.4%,-51.7% (active),21.5%,-72.5% (active),3.4% (active),23.8%,10.3%,-29.8% (active),55.9%
CC1(O)CCC(Nc2cc(-c3ccc(C(F)(F)F)cc3)c(C#N)c3nc4ccccc4n23)CC1 (stereo unspecified),79.4%,56.8%,78.3%,99%,55.2%,68.6%,79.3%,81.4%,74.4%,61.8%,53%,38.2%,64.7%,90.5%,43.9%,53.6%,86.5%,68.7%
